Bioassay records from PubChem BioAssay.
HTT cytoprotect = protects HTT-Q103 PC12 cells, measured by ATP | PC12 HTT-Q103 induced, cytoprotection, ATP luminescence, 40 h | AID 1471 | Potency, µM (top dose mostly 56.4 µM), for the others: cytoprotection (ATP increase), hits mostly activators | actives 0.14% (n = 230,000); also: potency is read from the fitted curve at half-maximal effect; % of control where 0% means no effect; nearly all actives have a fitted effect of over 45% in size
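Stable PC12 Q103-GFP cells in serum-supplemented, phenol red-free DMEM; induction by tebufenozide at 100 nM final; compound dose series; cell viability quantified luminescently from ATP.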
IMPase cell inh = cell-permeable inhibitors of inositol monophosphatase (IMPase). CHO-M1 cells, IP1 accumulation, HTRF TR-FRET ratio. 120,000 tested, under 10 active. inhibition (IP1 accumulation), % at 46.1 µM; active = well fitted curve in the direction sought with a large enough effect in the signal ratio, not every such curve was filed as active; inconclusive = small, poorly fitted or top-dose-only effect, or a change in a side signal; inactive = no such curve, though single readings can be large or run the other way; the % refers to the signal ratio;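 also: cells stimulated with carbachol in lithium chloride buffer; plate controls were DMSO basal wells for no effect and reference inhibitor wells for full effect; higher means more IMPase inhibition seen as more IP1 and lower FRET ratio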
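In this qHTS, compounds (final up to 46 uM) act on CHO-M1 cells that are then activated through the M1 receptor with carbachol, in pH 7.4 buffer containing 50 mM LiCl, for 30 min. IP1 accumulation is quantified by the IP-One immunoassay.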
HPGD block = HPGD (human) dehydrogenase inhibition; actives 4.3% (n = 150,000); P15428; AID 894; Potency, µM, for inactives: at the highest dose activity change, negative = inhibition, usual class: inhibitors; purified HPGD, NADH fluorescence kinetic, PGE2 substrate; active = well fitted inhibition curve with a large enough effect, not every such curve was filed as active; inconclusive = small, poorly fitted or top-dose-only effect, or another doubt; inactive = no such curve, though single readings can be large or run the other way; also: potency is read from the fitted curve at half-maximal effect; % is scaled to controls: 0 for no effect and ±100 for the full control effect
Target sequence (P15428 whole entry, looked up): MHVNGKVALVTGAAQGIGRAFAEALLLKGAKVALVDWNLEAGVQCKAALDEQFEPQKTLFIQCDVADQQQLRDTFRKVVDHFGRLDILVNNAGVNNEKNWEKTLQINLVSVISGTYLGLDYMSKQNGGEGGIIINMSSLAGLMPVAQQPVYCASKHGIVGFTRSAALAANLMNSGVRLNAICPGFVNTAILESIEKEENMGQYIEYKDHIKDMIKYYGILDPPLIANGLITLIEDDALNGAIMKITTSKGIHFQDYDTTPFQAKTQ
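20 nM HPGD preincubated 15 min at room temperature with compound in 50 mM Tris-HCl pH 8, 0.01% Tween 20. Started with 1 mM NAD+ and 30 uM prostaglandin E2; NADH fluorescence (360/450 nm) read 5 times over 30-s intervals, last minus first.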
HttQ103 aggreg = inhibitors of mutant huntingtin aggregate formation in PC12 cells; actives 1.1% (n = 220,000); AID 1688; Potency, µM (top dose mostly 46.1 µM), for the others: at the top dose activity change, negative = inhibition, usual class: inhibitors; PC12 HttQ103-GFP aggregates, Acumen cytometry, 40 h; also: potency is read from the fitted curve at half-maximal effect; % is scaled to controls: 0 for no effect and ±100 for the full control effect; nearly all actives have a fitted effect of over 60% in size
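PC12 cells stably carrying ecdysone-inducible HTT exon 1 Q103–GFP were induced with tebufenozide (100 nM final) and treated with library compounds in titration. GFP aggregates in lysates were counted by laser scanning cytometry.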
IMPase Li cell = membrane-permeable IMPase blocker, potentiated with lithium; CHO-M1 cells, IP1 TR-FRET (IP-One), carbachol + lithium; AID 1457; Potency, µM (top dose mostly 59.4 µM), for the others: at the top dose activity, negative = IMPase inhibition, hits mostly inhibitors; actives 0.35% (n = 210,000);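 also: IP1 builds up when IMPase is blocked and the TR-FRET signal falls; potency is read from the fitted curve at half-maximal effect; plate controls were basal vehicle for no effect and high inhibitor control for full effect; nearly all actives have a fitted effect of over 50% in size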
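CHO cells stably expressing M1 receptor (2000/well, cultured 16–30 h) treated 30 min at 37C with compound plus low lithium. Cytosolic IP1 by TR-FRET (665/620 ratio and 620 channel) after 10 min lysis; AC50 by Hill fit.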
ALDH1A1 inh = blocks purified human ALDH1A1 activity. P00352. Purified ALDH1A1, NADH fluorescence, propionaldehyde substrate. Potency, µM (titrated, usually from 75.3 µM), for the others: top-dose activity, negative = inhibition, hits mostly inhibitors. actives 7.3% (n = 220,000); active = well fitted inhibition curve with a large enough effect, not every such curve was filed as active; inconclusive = small, poorly fitted or top-dose-only effect, or another doubt; inactive = no such curve, though single readings can be large or run the other way;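 also: potency is read from the fitted curve at half-maximal effect; plate controls were no enzyme wells and a reference inhibitor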
Target sequence (P00352 whole entry, looked up): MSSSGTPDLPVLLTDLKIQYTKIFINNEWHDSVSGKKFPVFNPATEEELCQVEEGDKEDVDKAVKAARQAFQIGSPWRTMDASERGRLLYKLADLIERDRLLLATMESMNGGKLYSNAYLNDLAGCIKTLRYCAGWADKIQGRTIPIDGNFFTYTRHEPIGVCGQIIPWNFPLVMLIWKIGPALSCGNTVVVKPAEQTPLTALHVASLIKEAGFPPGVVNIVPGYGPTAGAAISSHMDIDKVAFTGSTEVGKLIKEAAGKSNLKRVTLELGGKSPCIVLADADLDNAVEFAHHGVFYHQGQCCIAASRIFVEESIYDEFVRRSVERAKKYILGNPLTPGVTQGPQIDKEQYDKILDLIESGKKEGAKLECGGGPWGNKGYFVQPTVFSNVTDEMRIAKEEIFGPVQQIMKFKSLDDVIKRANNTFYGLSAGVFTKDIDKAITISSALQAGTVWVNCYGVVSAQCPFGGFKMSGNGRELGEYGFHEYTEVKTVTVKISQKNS
An asterisk follows results filed as active; ? = inconclusive; / = not tested or not shown; [ ] = dose if it differs, or a comment. Sampled rows, rich in hits. Any-hit rate of the full collection: about 9.4%. Unless noted, calls follow the shape of the dose curve; as a rule, active = well fitted curve in the direction sought with a large enough effect; inconclusive = small, poorly fitted or top-dose-only effect, or another doubt; inactive = no such curve, though single readings can be large; an effect the other way counts as inactive or inconclusive.

SMILES | HTT cytoprotect | IMPase cell inh | HPGD block | HttQ103 aggreg | IMPase Li cell | ALDH1A1 inh
Cc1cc(C)c(NC(=S)NC(=O)c2ccc(-c3ccccc3)cc2)c(C)c1 | 3%[10 µM] | -11 | -8% | -33% | 7% | 10µM*
CS(=O)c1nc(-c2ccc(Br)cc2)cc(-c2ccccc2)c1C#N (stereo not drawn) | -194%[0.074 µM] | -3 | 7% | ? | 28%[38.3 µM] | 13µM*
CCN(CC)S(=O)(=O)c1ccc(OC)c(NC(=O)c2cccs2)c1 | 0%[10 µM] | / | / | -14%[9.22 µM] | 19% | ?
O=C(N/N=C/c1ccccc1O)C1(O)c2ccccc2-c2ccccc21 | 32%[1.9 µM] | 13 | -22% | 10µM* | -9% | 9%
Cc1nn(Cc2ccccc2Cl)c2sc(C(=O)OC3CCCC3=O)cc12 (stereo not drawn) | -34% | -14 | -26% | 0% | 15%[38.3 µM] | 8.9µM*
COC(=O)c1cc(=O)n(Cc2ccc3c(c2)OCO3)c(=Nc2ccc(F)cc2)s1 | -19% | 7 | -5% | 31% | 14%[38.3 µM] | ?
CCOC(=O)CC(CC(C)=O)C(=O)OCC (stereo not drawn) | ? | / | -11% | / | 27% | 10%
O=C(NC(=S)Nc1ccccc1N1CCCC1)c1cccs1 | 12%[10 µM] | / | / | 21%[9.22 µM] | / | /
O=C(NC(=S)Nc1cccc(CO)c1)c1ccc(-c2ccccc2)cc1 | 5%[0.074 µM] | / | -11% | -10% | 8% | 13µM*
O=C(/C=C/c1cccs1)Nc1nc(-c2ccccc2)cs1 | -21%[10 µM] | 10 | -14% | 35µM* | 34%[38.3 µM] | 3%
Cc1ccc(-c2nnc(CSc3nncn3N)o2)cc1 | -15%[10 µM] | -10 | 10% | 8% | -5%[38.3 µM] | -20%
Cc1cccc(C)c1Nc1oc(-c2ccccc2)nc1-c1ccccc1 | 10% | / | -15% | / | 23% | 5%
CN1CCN(c2oc(-c3ccco3)nc2S(=O)(=O)c2ccccc2)CC1 | 10% | 8 | -16% | -1% | -13%[38.3 µM] | 28µM*
CN(C)c1ccc(C=Nc2ccc(N(C)C)cc2)cc1 | -4%[10 µM] | 43 | -27% | -22% | 35% | 2.2µM*
O=[N+]([O-])c1ccc(-c2nc(C(Cl)Cl)c3ccccc3n2)cc1 | -86%[10 µM] | / | / | 1.8µM* | / | /
COc1ccccc1C1NC=C([N+](=O)[O-])C=C1[N+](=O)[O-] (stereo not drawn) | / | / | 3.5µM* | ? | 9% | 8.9µM*
CC(=O)Oc1ccc(N2C(=O)C3C4C=CC(O4)C3C2=O)cc1 (stereo not drawn) | -19% | -1 | 32µM* | ? | -4%[38.3 µM] | 0.45µM*
CCOc1ccccc1NC(=O)CSC1=Nc2ccccc2C2=NC(CC(=O)NCc3ccc4c(c3)OCO4)C(=O)N12 (stereo not drawn) | / | -2 | / | / | / | /
CCN(CC)c1ccc(/C=N/N2CCN(Cc3ccc(C)cc3)CC2)c(O)c1 | -14% | 7 | -10% | 0.63µM* | 4%[38.3 µM] | ?
Cc1ccc(-n2c(N)c(-c3nc4ccccc4n3C)sc2=S)cc1 | 3%[10 µM] | 0 | 6.3µM* | -1% | 31%[38.3 µM] | 3.5µM*
CC1=C(C(=O)OCC2CCCO2)C(c2ccc(C)o2)C2=C(CC(c3ccc(F)cc3)CC2=O)N1 (stereo not drawn) | -17%[0.074 µM] | 10 | -11% | 10% | 12%[38.3 µM] | ?
CSc1nsc(/C=C/Nc2ccc(F)cc2)c1C#N | -6% | / | / | 1% | 14% | ?
Nc1cccc(/C=C/c2ccncc2)c1 | 8%[10 µM] | / | / | -1%[9.22 µM] | / | /
O=C(NC(=S)Nc1cccc2ncccc12)c1ccccc1 | -20%[10 µM] | / | / | -10% | -4% | 14µM*
COC(=O)C1=C(C(=O)OC)[C@@H]2Nc3ccccc3[C@@]23C[C@@H](C(=O)OC)N(S(=O)(=O)c2c(C)noc2C)C3=N1 | -8%[10 µM] | / | 0% | / | 8% | ?
SMILES | HTT cytoprotect | IMPase cell inh | HPGD block | HttQ103 aggreg | IMPase Li cell | ALDH1A1 inh
NC(=O)Cc1nc(-c2ccc(Br)cc2)cs1 | 2%[10 µM] | / | -11% | 5% | -2% | 10%
C=CCc1cccc(C2NC(C(=O)O)CCC2C)c1 (stereo not drawn) | 8%[10 µM] | / | / | / | / | 5%[13.5 µM]
CCCCCCCC1=Cc2ccccc2C(CC(=O)c2ccccc2)N1C(=O)OC (stereo not drawn) | -19%[10 µM] | / | -11% | / | 0% | 1%[13.5 µM]
CC(C)(C)c1nnc(N/N=C/c2cc(Br)ccc2O)n(N)c1=O | -24%[10 µM] | 22 | -13% | 13µM* | 16% | 9%
CN(C)c1ccc(NS(=O)(=O)c2ccc(-c3csnn3)cc2)cc1 | -32%[10 µM] | / | / | 3%[9.22 µM] | / | 8.9µM*
O=C(N/N=C/c1ccc([N+](=O)[O-])o1)c1ccc(O)cc1 | / | / | -30% | 6% | 28% | 25µM*
CCCCCC1=C2CNC(C)(C(=O)OC)C=C2C(C)C1=O (stereo not drawn) | 20% | / | -7% | / | -6% | -8%
CCN(CC)c1ccc(/C=C/c2cc(-c3ccccc3)c3ccccc3n2)cc1 | -3%[10 µM] | / | / | 7%[9.22 µM] | / | 11µM*
Cc1cc(NC(=O)c2ccc([N+](=O)[O-])cc2)n(C)n1 | 4%[10 µM] | / | / | 5%[9.22 µM] | / | 2%
Cc1ccc(C(=O)c2cc([N+](=O)[O-])ccc2N2CCOCC2)cc1C | -34%[10 µM] | / | -16% | ? | 16% | 32µM*
COc1ccc(-c2c3c(=O)n(C)c(=O)n(C)c3c3c(-c4ccccc4)nc4ccccc4n23)cc1 | / | 11 | / | / | / | /
O=C(CSc1ccccc1C(=O)O)c1ccc([N+](=O)[O-])cc1 | -20% | / | / | -3% | 0% | 16µM*
C=CCN(C(=O)CSC1=NC(=O)CN1C(C)=O)c1nc(C)c(-c2ccccc2)s1 | -21% | / | / | ? | 18% | 6.3µM*
COc1cc(/C=C\C(=O)CC(=O)/C=C\c2ccc(O)c(OC)c2)ccc1O | 9% | / | / | / | / | /
CCc1c(C)sc(NC(=O)c2ccco2)c1C(=O)N1CCOCC1 | 18% | 8 | ? | -9% | 31%[38.3 µM] | 22µM*
Nc1nc(NC(=O)c2ccccc2)nn1-c1ccccc1 | / | / | -7% | -2% | 2% | 10%
CC1=C(C)C[C@@]23CCCN2C(=O)CCC[C@H]3C1 | 21%[96.6 µM] | / | 5% | / | 10% | ?
COc1cc(C(c2sc3nc(C)nn3c2O)N2CCC3(CC2)OCCO3)cc(OC)c1OC (stereo not drawn) | -2% | -8 | -6% | 20%[9.22 µM] | 8%[38.3 µM] | 18µM*
Cc1cc(N2CCN(c3nnnn3-c3ccccc3)CC2)n2ncnc2n1 | 5% | 15 | -6% | -13% | 3%[38.3 µM] | 22µM*
COc1cc2nc(SCC(=O)NCCc3ccccc3)n(Cc3ccco3)c(=O)c2cc1OC | -11%[0.074 µM] | -1 | -10% | 12% | 38%[38.3 µM] | 3.5µM*
CCOC(=O)c1c(NC(=S)Nc2ccc(Cl)cc2)sc2c1CCN(C)C2 | ? | / | -27% | -7% | 6% | 25µM*
CC(=O)NC1C(=O)N=C(SCC(=O)Nc2sc3c(c2C#N)CCCCCC3)NC1=O (stereo not drawn) | 4% | / | / | -14% | -1% | 40µM*
Cc1ccc(N2C(=O)c3ccccc3C2Nc2ccc(S(=O)(=O)N3CCCCC3)cc2)nc1 (stereo not drawn) | -24% | 2 | -2% | -19% | 2%[38.3 µM] | 14µM*
CCOc1ccc(NC(=O)Cn2nnc(C(=O)OC)c2C(=O)OC)cc1 | / | 7 | / | / | / | /
